NPSR antag: qHTS Assay for Antagonists of the Neuropeptide S Receptor: cAMP Signal Transduction; Q6W5P4; CHO-NPSR cells, cAMP TR-FRET, antagonist mode; Potency, µM (top dose mostly 38.3 µM), for the others: at the highest dose activity change, negative = inhibition, usual class: inhibitors; hit rate 1% among 220,000; note: nearly all actives have a fitted effect of over 50% in size
VP16 counter: VP16 counterscreen qHTS for inhibitors of ROR gamma transcriptional activity. Drosophila S2 Gal4-VP16 UAS-luciferase, luminescence, 20 h. hit rate 3.5% among 310,000. Potency, µM (highest dose often 53.6 µM), for inactives: top-dose activity, negative = inhibition, usual class: inhibitors;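 note: Gal4-VP16 expression switched on by copper sulfate through the metallothionein promoter; nearly all actives have a fitted effect of over 50% in size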
B2AR arrestin: qHTS assay of beta-arrestin-biased ligands of beta2-adrenergic receptor | Beta-2 adrenergic receptor (Homo sapiens), P07550 | beta-arrestin recruitment to beta2AR, cell-based reporter | Potency, µM (top dose mostly 46.1 µM), for inactives: top-dose activation, usual class: activators | hit rate 0.02% among 330,000;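 note: 0% = DMSO controls and full agonism = EC100 isoproterenol or metaproterenol; nearly all actives have a fitted effect of over 65% in size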
RORg inh: qHTS for inhibitors of ROR gamma transcriptional activity. Drosophila S2 Gal4-RORgamma UAS-luciferase reporter, 20 h. Potency, µM (top dose mostly 53.6 µM), inactives show at the highest dose activity change, negative = inhibition, hits mostly inhibitors. hit rate 5.4% among 310,000. Nuclear receptor ROR-gamma (Mus musculus), P51450. AID 2551, 2010; note: nearly all actives have a fitted effect of over 60% in size
Target sequence (P51450 whole entry, looked up, the tested form may be a part): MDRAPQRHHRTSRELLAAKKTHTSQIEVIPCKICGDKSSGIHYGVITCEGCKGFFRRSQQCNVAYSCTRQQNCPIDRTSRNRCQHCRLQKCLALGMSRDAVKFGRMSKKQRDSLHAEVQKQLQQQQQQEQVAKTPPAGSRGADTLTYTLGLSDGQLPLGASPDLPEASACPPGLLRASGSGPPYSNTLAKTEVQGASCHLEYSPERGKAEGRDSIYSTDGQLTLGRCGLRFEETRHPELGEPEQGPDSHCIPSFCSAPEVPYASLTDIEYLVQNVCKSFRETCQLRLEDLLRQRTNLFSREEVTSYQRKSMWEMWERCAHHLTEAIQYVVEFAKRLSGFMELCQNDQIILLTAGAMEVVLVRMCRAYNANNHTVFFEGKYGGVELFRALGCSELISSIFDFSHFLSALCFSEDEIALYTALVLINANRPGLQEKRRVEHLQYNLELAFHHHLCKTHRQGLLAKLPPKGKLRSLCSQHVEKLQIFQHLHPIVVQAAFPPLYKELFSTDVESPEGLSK
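Drosophila Schneider cells stably carrying a metallothionein-driven Gal4 DBD–ROR gamma fusion and a UAS-Photinus luciferase reporter were exposed to compound for 1 hr, then induced with copper sulfate (700 uM final) for 20 hr at ambient temperature before luminescence reading.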
* marks the source's active call; other numbers are inactive results; ? = inconclusive; nt = not tested or not shown; ! = a repeat was not active; [ ] = remark or other dose. Only some compounds are listed: those with a hit (about 5.7% of all), similar ones and a draw of the others. Calls come from the whole dose curve; as a rule, active = well fitted curve in the direction sought with a large enough effect; inconclusive = small, poorly fitted or top-dose-only effect, or another doubt; inactive = no such curve, though single readings can be large; an effect the other way counts as inactive or inconclusive. Unless noted, % is set by controls: 0 for no effect and ±100 for the full control effect; potency is the fitted concentration of half-maximal effect.

SMILES | NPSR antag | VP16 counter | B2AR arrestin | RORg inh
CCOc1ccc(NC(=O)n2ncc3c(C)cccc32)cc1 | nt | 1.1µM* | 0% | 0.45µM*
Cc1c(Cl)cccc1N=Cc1ccc([N+](=O)[O-])s1 | 0%[46.1 µM] | 20µM* | -1% | ?
CN(C(=S)Nc1ccc(SC(F)F)cc1)C(c1ccccc1)c1ccccc1 | nt | ? | -2% | ?
Cc1cnc(C(=O)Nc2nnc(SCc3c(Cl)cccc3Cl)s2)cn1 | -15% | 5µM* | 0% | 2µM*
O=C(CSc1nnc(SCc2ccccc2)s1)N/N=C/c1ccc(C(=O)O)cc1 | 48% | -13% | 0% | -19%
COc1ccc(NC(=S)/N=C(\N)Nc2nc(C)c3ccccc3n2)cc1 | 2% | 4.5µM* | -1% | 1µM*
N#C/C(=C(/O)c1ccc([N+](=O)[O-])cc1)c1nc2ccccc2[nH]1 | 14% | 18% | 0% | -15%
CCCC1S/C(=N/N=C/c2ccco2)NC1=O (stereo unspecified) | 11% | 3.2µM* | -4% | 1.6µM*
CCCNC(=S)N1CCC(NC(=O)c2cccc(C)c2)CC1 | nt | 0% | 0% | -13%[1.91 µM]
O=C(NNC(=O)C12CC3CC(CC(C3)C1)C2)c1ccccn1 | 23% | 4.5µM* | -1% | 0.5µM*
Cc1cc(C(=O)Nc2ccccn2)no1 | -3%[46.1 µM] | nt | 0% | 7%[0.365 µM]
CC(C)C[C@H](NC(=O)c1[nH]cnc1C(=O)N[C@@H](Cc1ccccc1)C(=O)OCc1ccccc1)C(=O)OCc1ccccc1 | nt | 11µM* | 0% | 11µM*
CCCCC1(Cc2cccc([N+](=O)[O-])c2)C(=O)N(c2ccccc2)N(c2ccccc2)C1=O | ? | ? | 0% | 18µM*
CC1(c2ccc(OC(F)F)cc2)NC(=O)N(/N=C/c2c(O)ccc3ccccc23)C1=O (stereo unspecified) | -17% | 14µM* | 10% | ?
COc1ccc(C(=O)COC(=O)c2cccc(-n3cnnn3)c2)c(OC)c1 | nt | nt | 0% | nt
COc1ccc(-c2nc(-c3ccc(NC(=O)c4ccncc4)cc3)no2)cc1OC | 12% | -10% | -1% | ?
CCOC(=O)c1ccc(NCc2ccc3c(c2)OCO3)cc1 | -28%[46.1 µM] | -10% | 0% | 10%
C/C(CC(=O)Nc1cccc(Cl)c1Cl)=N\NC(=O)c1ccccc1N | 4% | -83% | 0% | 13µM*
Nc1nc(Nc2ccccc2Cl)cc(=O)[nH]1 | 15% | 1% | 0% | 6%
CCC(=O)OCC(=O)C1(OC(=O)CC)C(C)CC2C3C(Cl)CC4=CC(=O)C=C[C@@]4(C)C3C(O)C[C@@]21C (stereo partly specified) | nt | -27% | nt | 13µM*
CC(C)[C@H](NC(=O)c1ccccc1F)C(=O)OCCN1C(=O)c2ccccc2C1=O | nt | nt | -1% | nt
CCn1cc(Cl)c(C(=O)Nc2nc3ccccc3n2CCN2CCCCC2)n1 | 3%[46.1 µM] | 8.9µM* | 5% | 10µM*
CCCCCCCCn1c(=O)c(C(=O)OCC)c(O)c2ccccc21 | 0%[46.1 µM] | 7% | 0% | 11%
O=Nc1c(-c2ccccc2)[nH]n(-c2ccccc2)c1=O | nt | 16µM* | -1% | ?
COc1ccccc1CNC(=O)C(=O)NCC1OCCN1S(=O)(=O)c1ccc(Br)cc1 (stereo unspecified) | nt | 1% | 0% | 41%
SMILES | NPSR antag | VP16 counter | B2AR arrestin | RORg inh
CCOc1ccc(/C=C2/SC(=S)N(CCC(=O)Nc3ccc(C(=O)O)cc3)C2=O)cc1 | nt | 4% | 0% | ?
N#Cc1c(-c2ccco2)cc(-c2cccnc2)nc1N | -4%[46.1 µM] | -5% | 1% | ?
CC(=O)c1cccc(NC(=S)NC2CCCCCCC2)c1 | nt | 13µM* | 0% | 3.2µM*
CCOc1cc(C(=O)Nc2cc(C)on2)cc(OCC)c1OCC | -13%[46.1 µM] | 1% | 0% | 2.2µM*
Cc1ccc(C(=O)Nc2ncc(Cc3ccc(F)cc3)s2)o1 | -23%[46.1 µM] | ? | 0% | ?
CC(=O)c1c(C)[nH]c(C(=O)Nc2cccc(S(=O)(=O)N(C)C)c2)c1C | 10% | ? | 0% | 10%
Cc1cc(NC(=O)c2cccs2)n(-c2nc3ccccc3[nH]2)n1 | -41% | -9% | 0% | 13%
COc1ccc(C(=O)Nc2cc3c(cc2N2CCCCC2)n(C)c(=O)n3C)cc1OC | nt | 8% | 0% | 3.5µM*
CN(C)C(=O)c1ccc(-c2ccc3ncnc(N4CCOCC4)c3c2)cc1 | nt | 3% | nt | 7%
O=C(c1ccco1)N1CCC2(CC1)CN(c1cccc(-c3ccccc3)c1)C2 | nt | -29% | nt | 14%
CC(C)C(C(=O)Nc1nccs1)c1ccc(Cl)cc1 (stereo unspecified) | -42% | ? | 0% | 14µM*
COc1cc(NS(=O)(=O)c2ccc(N/C=C(\C=O)c3nc4ccccc4o3)cc2)nc(OC)n1 | -13%[46.1 µM] | ? | -1% | 8.9µM*
O=C(O)CCCNC(=O)Cc1ccccc1 | 19% | 0% | 0% | -6%
CCC(=O)NC(=S)Nc1ccc(S(=O)(=O)NC2CCCCC2)cc1 | nt | -3% | 0% | -25%
Fc1ccc(/C=N/NC(=S)Nc2ccc(Cl)cc2)cc1F | 9% | 1.4µM* | 0% | 0.71µM*
COc1ccc(C(=O)NC(=S)N(C)Cc2ccccc2)cc1Br | -10% | 0.71µM* | 0% | 0.4µM*
N/C(=N\OC(=O)c1ccc(Cl)cc1Cl)c1ccc(Cl)cc1 | -8%[46.1 µM] | -10% | 0% | 1%
FC(F)(F)c1ccccc1-n1c(CN2CCCCC2)n[nH]c1=S | 7% | -26% | -2% | 11µM*
CN(C)c1ncc2nc(-c3cccs3)c(=O)n(C)c2n1 | nt | -2% | nt | 7%
N=C1N(/N=C/c2ccccc2)C(=Nc2ccccc2)C(=S)N1c1ccccc1 | -18%[46.1 µM] | 5µM* | 0% | 4.5µM*
CCOC(=O)c1cnc(SC)nc1Nc1cccc2ccccc12 | -2%[46.1 µM] | -15% | 0% | ?
S=c1[nH]nc(-c2cccnc2)n1/N=C/c1cccs1 | -19%[46.1 µM] | -1% | 0% | ?
CN=c1scc(-c2ccc(F)cc2)n1/N=C/c1ccc(O)c(O)c1 | 7% | 0.79µM* | 0% | 0.11µM*
CC(=O)Nc1ccc(S(=O)(=O)Oc2ccc(C(=S)N3CCCCC3)cc2)cc1 | -7% | ? | -1% | ?
Cc1cc(Cl)ccc1NC(=S)NCc1ccco1 | 8%[46.1 µM] | 10µM* | 0% | ?
SMILES | NPSR antag | VP16 counter | B2AR arrestin | RORg inh
CCOC(=O)c1[nH]c(C)c(C(=O)/C=C/c2ccc(C(=O)O)cc2)c1C | nt | 22% | 0% | 0%
Cc1cc(Nc2cccc(Cl)c2)nc(NCc2ccccc2)n1 | ? | 16µM* | 0% | ?
CCOC(=O)C1OC1c1ccccc1 (stereo unspecified) | nt | -10% | nt | -13%
O=C(CC1S/C(=N/N=C2CCCCCC2)NC1=O)Nc1ccccc1F (stereo unspecified) | nt | nt | 0% | nt
CCOC(=O)C1=C(c2cccc(F)c2)NC(=S)NC1C (stereo unspecified) | -8%[46.1 µM] | ? | 0% | 14µM*
COc1cccc(Cn2c(=O)cnc3cnc(Oc4ccccc4)nc32)c1 | nt | -14% | nt | -4%
CC(/C=N/NC(=O)CSc1nc(C)cc(C)n1)=C\c1ccccc1 | 7% | 2% | 0% | ?
CCN(CC(=O)NCc1ccc(F)cc1)Cc1nc2ccccc2c(=O)[nH]1 | -3%[46.1 µM] | 10µM* | 0% | 4µM*
CC[C@@]1(c2ccccc2)NC(=O)NC1=O | nt | 2% | nt | -8%
CC(/C=N/N1CCN(c2ccccc2)CC1)=C\c1ccccc1 | 0%[46.1 µM] | 4% | 0% | 16%
COc1ccc(C(=O)/C=C/c2ccc(O)cc2)cc1 | -13% | 2µM* | 0% | 0.32µM*
Cc1ccc2[nH]c(O)c(N=Nc3nc4ccccc4s3)c2c1 | -13% | -2% | 0% | 2.8µM*
NC(=S)NNC(=O)c1cccc(Br)c1 | 3% | -28% | 0% | 6.3µM*
Cc1cccc(-c2ccc3ncnc(NCc4cccc(F)c4)c3c2)c1 | nt | nt | -1% | nt

High-throughput results (PubChem)
